# In PubChem BioAssay AID651956 (Broad Institute, 2012):
# Entries with a potency or affinity are not part of this list. Results filed as inconclusive are left out. Activity calls are given as the source filed them.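 Rule for the calls: active = in every test run, a fitted half-maximal concentration for signal decrease at or below twice the highest tested concentration; inconclusive = runs disagree, flat 30 to 70% decrease, or poor fit; inactive = the rest.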
# Assay: miR-122 activators in hepatoma reporter cells, dose response, cell-based, Huh7 psiCHECK-miR122, Renilla luciferase, cherry-picked (AID 651956);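 note: Renilla luciferase from a miR-122 sensor reporter so lower signal means miR-122 activation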
# Details: 48 h; series mostly up to 35 µM
row,SMILES,outcome
1,C[C@@H]1CN([C@@H](C)CO)S(=O)(=O)c2ccc(-c3ccccc3F)cc2O[C@@H]1CN(C)Cc1cccnc1,inactive
2,CCN(C[C@H]1[C@H](c2ccccc2)[C@H](CO)N1C(=O)COC)S(C)(=O)=O,inactive
3,CCCNC(=O)C[C@@H]1CC[C@@H]2[C@@H](COc3ccc(NS(=O)(=O)c4ccccc4C)cc3C(=O)N2C)O1,inactive
4,O=C(c1ccccc1)N1C[C@H]2[C@@H](c3ccccc31)[C@@H](CO)N2C(=O)CN1CCOCC1,inactive
5,CCCNC(=O)Nc1ccc2c(c1)C(=O)N(C)[C@@H]1CC[C@@H](CC(=O)NCC3CCCCC3)O[C@@H]1CO2,inactive
6,CCCCc1cc(=O)oc2cc(C)cc(OC(C)C(=O)O)c12 (centres undefined),inactive
7,O=C(Oc1c(CN2CCOCC2)cc(Cl)c2cccnc12)c1ccc(F)cc1,inactive
8,CCCNC(=O)N1C[C@@H]2[C@H](c3ccccc31)[C@@H](CO)N2Cc1cc(F)ccc1F,inactive
9,CO[C@H]1CN(C)C(=O)c2cc(NC(=O)c3ccccc3F)ccc2OC[C@@H](C)N(C)C[C@@H]1C,inactive
10,CCCNC(=O)C[C@H]1CC[C@@H]2[C@H](COc3ccc(NC(=O)c4cc(F)cc(F)c4)cc3C(=O)N2C)O1,inactive
11,COC(=O)C[C@@H]1CC[C@@H]2[C@H](COc3ccc(NC(=O)c4ccc(F)c(F)c4)cc3C(=O)N2C)O1,inactive
12,Cc1cccc(NC(=O)Nc2ccc3c(c2)C(=O)N(C)[C@H]2CC[C@H](CC(=O)O)O[C@H]2CO3)c1,inactive
13,O=C(C1CC1)N(CCN(C(=O)C1CC1)c1ccccc1)c1ccccc1,inactive
14,COC(=O)c1cc(NS(=O)(=O)c2ccc3c(c2)CCC(=O)N3)cc(C(=O)OC)c1,inactive
15,C[C@H](NC(=O)C[C@@H]1CC[C@H]2[C@H](COc3ccc(NS(=O)(=O)c4ccc(Cl)cc4)cc3C(=O)N2C)O1)c1ccccc1,inactive
16,N=c1c2c(-c3ccccc3)c(-c3ccccc3)n(Cc3ccccc3)c2ncn1CCCO,inactive
17,C=CCNC(=S)NNC(=O)c1cccn(Cc2ccc(Cl)c(Cl)c2)c1=O,inactive
18,Cc1ccc(C2CC(C(F)(F)F)n3nc(C(=O)NCc4ccco4)cc3N2)cc1 (centres undefined),inactive
19,COc1ccc(CC(NC(C)=O)C(=O)N2CCN(C(=O)N(C(C)C)C(C)C)CC2)cc1 (centres undefined),inactive
20,Cn1c(NC(=O)c2ccco2)c(-c2ccccc2Cl)c(=O)c2ccccc21,inactive

row,SMILES,outcome
1,CO[C@@H]1CN(C)C(=O)c2ccc(NS(C)(=O)=O)cc2OC[C@H](C)N(C(=O)CN(C)C)C[C@@H]1C,inactive
2,COC(=O)C[C@@H]1CC[C@@H]2[C@H](COc3ccc(NS(=O)(=O)c4ccc(F)cc4)cc3C(=O)N2C)O1,inactive
3,CN1C(=O)c2cc(NC(=O)Cc3ccccc3)ccc2OC[C@H]2O[C@@H](CC(=O)NC3CCC3)CC[C@@H]21,inactive
4,CCOc1cc(C(=O)NC(C)COC)cc(OCC)c1OCC (centres undefined),inactive
5,COC(=O)C[C@H]1CC[C@@H]2[C@@H](COc3ccc(NC(=O)c4cscn4)cc3C(=O)N2C)O1,inactive
6,O=C(Nc1nc(-c2cc3ccccc3o2)cs1)c1ccc(S(=O)(=O)N2CCCC2)cc1,inactive
7,COc1ccc(-c2c(-c3ccccc3)c(C(=O)C(=O)NCCCN(C)C)n3ccc4cc(OC)c(OC)cc4c23)cc1OC,inactive
8,CNC[C@H]1Oc2cc(C#CC3CCCCC3)ccc2S(=O)(=O)N([C@H](C)CO)C[C@@H]1C,inactive
9,C/C=C/c1ccc([C@H]2[C@H](CO)N(C(C)=O)[C@H]2CN(C)C(=O)c2ccccn2)cc1,inactive
10,COC(=O)C[C@H]1CC[C@H]2[C@H](COc3ccc(NC(=O)c4cscn4)cc3C(=O)N2C)O1,inactive
11,COc1ccc(CNCCC(c2ccc(OC)cc2)c2ccccc2OC)cc1 (centres undefined),inactive
12,CCNC(=O)C[C@H]1CC[C@H]2[C@H](COc3ccc(NS(C)(=O)=O)cc3C(=O)N2C)O1,inactive
13,COCCNC(=O)C[C@H]1CC[C@@H]2[C@@H](COc3ccc(NS(=O)(=O)c4ccc(Cl)cc4)cc3C(=O)N2C)O1,inactive
14,CO[C@H]1CN(C)C(=O)c2cc(NC(=O)C3CC3)ccc2OC[C@H](C)N(CCc2ccccc2)C[C@H]1C,inactive
15,c1ccc(-c2nnc3n2CCCC3)cc1,inactive
16,O=C(NC[C@H]1[C@H](c2ccccc2)[C@@H](CO)N1Cc1ccccn1)C1CC1,inactive
17,C[C@@H]1CN([C@@H](C)CO)S(=O)(=O)c2ccc(C3=CCCCC3)cc2O[C@@H]1CN(C)C(=O)Nc1ccc2c(c1)OCO2,inactive
18,CCCNC(=O)C[C@H]1CC[C@@H]2[C@H](COc3ccc(NC(=O)c4cccs4)cc3C(=O)N2C)O1,inactive
19,CCCNC(=O)C[C@H]1CC[C@@H]2[C@@H](COc3ccc(NC(=O)c4ccc5c(c4)OCO5)cc3C(=O)N2C)O1,inactive
